Laboratory results reported in PubChem BioAssay (NCATS).
Inconclusive results are not listed. Where a call stands in place of a potency, no number is given. Activity calls are given as the source filed them. Calls come from the whole dose curve; as a rule, active = well fitted cell-killing curve with a large enough effect; inconclusive = small, poorly fitted or top-dose-only effect, or effect the other way; inactive = no such curve, though single readings can be large or run the other way.

What was measured:
[1] = Viability qHTS for spleen associated tyrosine kinase inhibitor (SYKi) naive MV4-11 cells (AID 1963823); note: nearly all actives have a fitted effect of over 40% in size
Summary of the method: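 In this viability screen, compounds acted on SYK inhibitor naive MV4-11 cells for three days (72 hr, 37 C). Remaining viable cells were measured by CellTiter-Glo luminescence following a 10 min room-temperature development.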

[2] = Viability qHTS for spleen associated tyrosine kinase inhibitor (SYKi) drug resistant MV4-11 cells (AID 1963824); note: nearly all actives have a fitted effect of over 35% in size
Summary of the method: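 SYK inhibitor-resistant MV4-11 AML cells, 500 per well, added to predispensed compounds and incubated 72 hr at 37 C, 5% CO2. Viability measured by CellTiter-Glo luminescence after 10 min at room temperature.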
Potency is the fitted concentration of half-maximal effect.

| SMILES | Potency [1] | Potency [2] |
| --- | --- | --- |
| CC1=C2C(=O)C=C(CO)C2C2OC(=O)C(CS(=O)(=O)O)C2C(OC(=O)Cc2ccc(O)cc2)C1 (configuration not stated) | inactive | inactive |
| C=C(C(=O)OC[C@H]1O[C@@H](OC(=O)/C=C/c2ccccc2)[C@H](O)[C@@H](O)[C@@H]1O)C(O)CO (some centres not stated) | 7960 nM (active) | 11200 nM (active) |
| COC(=O)CC1CC(c2ccc(O)cc2)=NO1 (configuration not stated) | inactive | inactive |
| O=C1NC(=O)/C(=C\c2ccc3nccc(-c4ccncc4)c3c2)S1 | 130 nM (active) | 517 nM (active) |
| CN(C)CCOc1cc(NS(=O)(=O)c2c(Cl)cc(C(F)(F)F)cc2Cl)ccc1Cl | inactive | inactive |
| C[C@@H](Oc1cc(-n2cnc3ccc(OC4CCN(C)CC4)cc32)sc1C(N)=O)c1ccccc1C(F)(F)F | 18.4 nM (active) | 9.2 nM (active) |
| CC(O)C1NC(=O)C2CCCN2C1=O (configuration not stated) | inactive | inactive |
| CC1OC(=O)C[C@@H]2C(C(=O)O)=CO[C@@H](O[C@H]3O[C@H](CO)[C@@H](O)[C@H](O)[C@H]3O)[C@H]12 (some centres not stated) | inactive | inactive |
| CC1CCC23COC(=O)C2=CC(O)CC3C1(C)CCc1ccoc1 (configuration not stated) | inactive | inactive |
| C=C1[C@H](OC(C)=O)[C@H]2[C@@H](OC(=O)c3ccccc3)[C@@H](C)C[C@]2(O)[C@@H](OC(C)=O)[C@H](C)/C=C/C(C)(C)C(=O)[C@H](OC(C)=O)[C@H]1OC(C)=O | inactive | inactive |
| OC[C@H]1O[C@@H](OCCc2ccccc2)[C@H](O[C@@H]2OC[C@](O)(CO)[C@H]2O)[C@@H](O)[C@@H]1O | inactive | inactive |
